Source: PubChem BioAssay (NCI)
The panel holds about 83,000 compounds, 20% with a hit somewhere; the sample as a whole holds those more often.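 Interpretation: 100, growth as untreated; towards 0, rising growth inhibition; 0, no net growth; 0 to -100, cell death. Compounds scoring below 10 were considered active.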 Unmarked numbers belong to inactive results. Activity calls are given as the source filed them.

System: MDA-MB-468 breast
Test: NCI-60 one-dose screen, 48 h (100 = growth as untreated, 0 = no growth, -100 = all killed)
Settings: 10 µM unless noted

| Compound | growth |
| --- | --- |
| COc1ccc(NC(=O)c2ccc(Nc3ncnc4[nH]c(C)c(C)c34)cc2)cc1 | 119% |
| Nc1c(C(=O)Nc2ccccc2Cl)sc2nc3c(cc12)CN(Cc1ccccc1)CC3 | 102% |
| CCN(CC)Cc1c(-c2cccc(OC(F)(F)F)c2)[nH]c2ccc(N3CCCC3)cc2c1=O | 93.1% |
| Cc1ccc(NSc2ccccc2[N+](=O)[O-])cc1 | 17.6% |
| Cc1ccc(S(=O)(=O)N(CC[C@@H]2C[C@H]2c2cc3ccccc3o2)S(=O)(=O)c2ccc(C)cc2)cc1 | 80% |
| COc1ccc2c(c1)CCCC21C(=O)Nc2c(Cl)cccc21 (centres undefined) | 109% |
| Nn1c(N/N=C/c2nc3ccccc3s2)n[nH]c1=S | 109% |
| OCCNC(=S)Nc1ccc(-c2nc(N3C[C@H]4CC[C@@H](C3)O4)c3cccn3n2)cc1 | -24.6% (active) |
| O=c1[nH]c(-c2ccccn2)nc2sc3c(c12)CCCCCC3 | 37.8% |
| Cc1c(C(=O)Nc2nc(-c3ccccc3)cs2)nnn1-c1ccccc1Br | -1.78% [50 µM] (active) |
| CCCCCCCCCCN=C(N)N=C(N)N | -12.9% (active) |
| COc1ccc(Cl)cc1C(=O)Nc1nc2ccc(Cl)cc2s1 | 76.7% |
| O=S(=O)(NCCCNc1nccc(-n2ccc3cccnc32)n1)c1cccc(C(F)(F)F)c1 | 108% |
| C#CCn1cc(C=C2C(=O)NC(=O)NC2=O)c2cc(Cl)ccc21 | 41.9% |
| CN1CCN(CC#CCOC(=O)CNC(=O)[C@]23CCC(C)(C)C[C@H]2C2=CC[C@@H]4[C@@]5(C)CC[C@H](O)C(C)(C)[C@@H]5CC[C@@]4(C)[C@]2(C)CC3)CC1 | 97.5% |
| N#Cc1c(-c2cccs2)c(C#N)c(=O)n(Cc2nc3ccccc3[nH]2)c1N | 88.5% |
| CN(CC(=O)N(Cc1ccc(C2CCCCC2)cc1)c1ccc(C(=O)O)cc1)S(=O)(=O)c1c(F)c(F)c(F)c(F)c1F | -86.6% (active) |
| N=C(N)SCc1cccc2c(CSC(=N)N)cccc12 | 108% |
| COc1cc(C(=O)Nc2cc(OC)c3ccn(C)c3c2)cc2c1C[C@]1(C)CC[C@@H](O)C(C)(C)[C@H]1O2 | 8.94% (active) |
| CSc1nc(Nc2cccc(NC(=O)CCl)c2)c(C#N)c(-c2cccc([N+](=O)[O-])c2)n1 | -10.8% (active) |
| COc1ccc2c(c1)C1(C(=O)N2)C(C#N)=C(c2ccccc2)Nc2c1c(-c1ccccc1)nn2-c1ccccc1 (centres undefined) | 76.5% |
| COc1cc(/C=C/C(=O)c2nc3cc(F)ccc3nc2C)cc(OC)c1OC | 23.6% |
| CCN(CC)c1ccc(/C=C/c2cc(C)c3ccccc3n2)cc1 | 1.02% (active) |
| C/C(=N\NC(=S)N1CCCCC1)c1ccccn1 | -27.4% (active) |
